Outcome and AC50 data for ten molecules are collected here from PubChem BioAssay (EPA / NIEHS).

Experiment [1] in a line: ATG_M_32_TRANS: Attagene TRANS-FACTORIAL HepG2 Assay for M32 Transcription Factor (Internal Marker) (AID 2282984; active means hit-call score of the fitted dose curve at least 0.9, where 1 is the maximum). The note with it: HepG2 Attagene TRANS M32 internal marker reporter. The essentials:
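Cell-based TRANS-format assay in HepG2: exogenous chimeric GAL4 reporter units transiently expressed, compounds applied 24 h. Reporter mRNA detected by RT-PCR plus capillary electrophoresis; this readout is an internal background marker.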

The target in experiment [2] is Transcriptional activator Myb (Homo sapiens) (UniProt P10242). As to the kind of experiment: ATG_Myb_CIS: Attagene CIS-FACTORIAL HepG2 Assay for human Myeloblastosis (Myb) Proto-Oncogene Transcription Factor (AID 2282986). Particulars: HepG2 Attagene CIS-FACTORIAL Myb reporter transcription; actives raise or lower the signal. The essentials: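 HepG2 cells were transiently transfected with cis-regulated multiple reporter transcription units reflecting endogenous Myb activity, then exposed to compound for 24 hours. Reporter mRNA was measured by RT-PCR with capillary electrophoresis; bidirectional fitting versus DMSO baseline.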
Transcriptional activator Myb (Homo sapiens), sequence (P10242 whole entry, looked up): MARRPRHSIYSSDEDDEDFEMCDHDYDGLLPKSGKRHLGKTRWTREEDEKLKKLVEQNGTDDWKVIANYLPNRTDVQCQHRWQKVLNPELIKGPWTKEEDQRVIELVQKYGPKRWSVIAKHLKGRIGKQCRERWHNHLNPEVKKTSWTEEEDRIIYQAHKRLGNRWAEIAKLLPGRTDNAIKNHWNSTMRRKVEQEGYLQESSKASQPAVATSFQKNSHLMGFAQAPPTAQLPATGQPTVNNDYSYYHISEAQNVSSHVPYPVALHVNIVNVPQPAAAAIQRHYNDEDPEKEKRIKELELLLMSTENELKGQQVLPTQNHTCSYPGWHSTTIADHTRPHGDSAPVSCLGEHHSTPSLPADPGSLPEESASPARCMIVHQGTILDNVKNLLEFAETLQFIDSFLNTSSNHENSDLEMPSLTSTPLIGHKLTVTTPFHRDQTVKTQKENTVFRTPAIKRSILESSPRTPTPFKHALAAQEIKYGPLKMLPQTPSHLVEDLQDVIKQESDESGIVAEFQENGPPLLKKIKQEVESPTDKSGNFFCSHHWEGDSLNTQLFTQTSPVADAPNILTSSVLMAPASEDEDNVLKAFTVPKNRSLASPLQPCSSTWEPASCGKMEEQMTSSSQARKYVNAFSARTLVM

In experiment [3] the target is Nuclear respiratory factor 1 (Homo sapiens) (UniProt Q16656). As to the kind of experiment: ATG_NRF1_CIS: Attagene CIS-FACTORIAL HepG2 Assay for human Nuclear Respiratory Factor 1 (NRF1) Orphan Gene (AID 2282987). Particulars: HepG2 NRF1 cis-element reporter, Attagene multiplex; actives raise or lower the signal. An outline of the steps: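 HepG2 cells transiently transfected with multiple reporter transcription units under cis-regulatory promoter control, so endogenous transcription-factor activity is read. After 24 h compound exposure, reporter mRNA quantified by RT-PCR, fluorescent labelling, HpaI digestion and capillary electrophoresis; bidirectional fitting versus DMSO.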
Nuclear respiratory factor 1 (Homo sapiens), sequence (Q16656 whole entry, looked up): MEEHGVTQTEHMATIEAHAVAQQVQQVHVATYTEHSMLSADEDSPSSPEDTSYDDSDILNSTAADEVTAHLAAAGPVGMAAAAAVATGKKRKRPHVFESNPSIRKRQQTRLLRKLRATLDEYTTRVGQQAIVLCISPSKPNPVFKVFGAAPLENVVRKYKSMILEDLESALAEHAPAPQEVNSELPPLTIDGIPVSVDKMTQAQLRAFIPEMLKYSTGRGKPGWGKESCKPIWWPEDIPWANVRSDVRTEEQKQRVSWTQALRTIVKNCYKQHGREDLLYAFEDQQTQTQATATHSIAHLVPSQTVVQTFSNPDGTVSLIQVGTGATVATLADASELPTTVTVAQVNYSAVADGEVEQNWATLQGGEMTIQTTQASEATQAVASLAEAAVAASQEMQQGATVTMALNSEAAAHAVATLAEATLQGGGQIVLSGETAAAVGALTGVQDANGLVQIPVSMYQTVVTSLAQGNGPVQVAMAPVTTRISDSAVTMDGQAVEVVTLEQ

The target in experiment [4] is Myc proto-oncogene protein (Homo sapiens) (UniProt P01106). As to the kind of experiment: ATG_Myc_CIS: Attagene CIS-FACTORIAL HepG2 Assay for human Myelocytomatosis (Myc) Proto-Oncogene Transcription Factor (AID 2282990). The note with it: HepG2, Attagene cis-reporter transcription factor activity; actives raise or lower the signal. An outline of the steps: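 HepG2, transient MRTU transfection (cis promoters, endogenous TFs); 24 h dosing; TriZol RNA → oligo(dT) RT → PCR → 6-FAM primer extension → HpaI cut → CE. Bidirectional fit vs DMSO.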
Myc proto-oncogene protein (Homo sapiens), sequence (P01106 whole entry, looked up): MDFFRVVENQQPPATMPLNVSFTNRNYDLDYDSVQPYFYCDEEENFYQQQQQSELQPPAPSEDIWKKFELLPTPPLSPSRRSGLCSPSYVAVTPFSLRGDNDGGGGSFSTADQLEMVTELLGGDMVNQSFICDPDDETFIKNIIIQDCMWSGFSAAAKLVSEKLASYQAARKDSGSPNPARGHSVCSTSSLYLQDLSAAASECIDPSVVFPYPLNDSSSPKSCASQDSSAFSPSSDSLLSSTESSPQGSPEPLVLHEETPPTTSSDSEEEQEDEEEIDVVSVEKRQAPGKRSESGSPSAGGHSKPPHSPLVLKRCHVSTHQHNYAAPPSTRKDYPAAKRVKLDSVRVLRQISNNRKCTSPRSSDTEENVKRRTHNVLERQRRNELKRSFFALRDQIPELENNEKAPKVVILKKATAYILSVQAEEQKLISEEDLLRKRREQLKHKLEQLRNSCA

The nature of experiment [5]: ATG_NRF2_ARE_CIS: Attagene CIS-FACTORIAL HepG2 Assay for human Nuclear Factor Erythroid 2 Related Factor 2 (NFR2) response to Antioxidant Response Elements (ARE) (AID 2282992).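 On AC50: reporter mRNA level measured by RT-PCR and capillary electrophoresis fluorescence.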 Particulars: HepG2 Attagene ARE/NRF2 reporter, transcription factor activity; actives raise or lower the signal. The essentials:
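Fluorescence intensity of reporter-specific cDNA fragments, separated by capillary electrophoresis, reflects mRNA induction in transfected HepG2 cells at 24 h. Activity is fitted bidirectionally, DMSO serving as baseline.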

Experiment [6] in a line: ATG_Oct_MLP_CIS: Attagene CIS-FACTORIAL HepG2 Assay for human Octamer-Binding Transcription Factor (Oct) (AID 2282993). The note with it: HepG2 Attagene cis-factorial Oct reporter, mRNA; actives raise or lower the signal. The essentials: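 After 24 h compound exposure, transfected HepG2 cells were lysed for total RNA; reporter-specific cDNA was PCR-amplified, fluorescently labelled and sized by capillary electrophoresis. Bidirectional curve fitting used DMSO as baseline.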

Experiment [7] deals with Cellular tumor antigen p53 (Homo sapiens) (UniProt P04637). As to the kind of experiment: ATG_p53_CIS: Attagene CIS-FACTORIAL HepG2 Assay for human p53 Transcription Factor (AID 2282994). The note with it: HepG2 p53 cis-element reporter, Attagene mRNA; actives raise or lower the signal. An outline of the steps: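 Transiently transfected HepG2 (multiple cis reporter transcription units); exposure 24 h; reporter RNA via RT-PCR, 6-FAM extension, 2 h HpaI digest at 37 C, CE detection; DMSO baseline.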
Cellular tumor antigen p53 (Homo sapiens), sequence (P04637 whole entry, looked up): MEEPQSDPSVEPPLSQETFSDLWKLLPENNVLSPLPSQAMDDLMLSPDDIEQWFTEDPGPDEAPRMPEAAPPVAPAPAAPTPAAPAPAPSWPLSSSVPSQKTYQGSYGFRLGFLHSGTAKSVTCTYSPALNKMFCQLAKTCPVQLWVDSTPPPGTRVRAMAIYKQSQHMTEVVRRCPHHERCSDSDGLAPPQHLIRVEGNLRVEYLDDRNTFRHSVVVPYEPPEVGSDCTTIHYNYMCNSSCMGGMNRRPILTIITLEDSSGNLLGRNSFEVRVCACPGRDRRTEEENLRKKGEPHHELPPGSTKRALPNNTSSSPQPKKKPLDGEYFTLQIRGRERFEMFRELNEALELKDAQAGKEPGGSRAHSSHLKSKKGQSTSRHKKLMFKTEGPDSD

The target of experiment [8] is human Peroxisome Proliferator-activated Receptor delta (PPARd), PPARD (gene 5467) (UniProt Q03181). As to the kind of experiment: ATG_PPARd_TRANS: Attagene TRANS-FACTORIAL HepG2 Assay for human Peroxisome Proliferator-activated Receptor delta (PPARd) (AID 2283002; active means hit-call score of the fitted dose curve at least 0.9, where 1 is the maximum). An outline of the steps: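 Transient HepG2 transfection (multiple GAL4-UAS RTUs, chimeric receptor-Gal4); 24 h dosing; total RNA → oligo(dT) RT → PCR → 6-FAM primer extension → HpaI cut → CE. Positive direction vs DMSO.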
human Peroxisome Proliferator-activated Receptor delta (PPARd), PPARD (gene 5467), sequence (Q03181 whole entry, looked up, the tested form may be a part): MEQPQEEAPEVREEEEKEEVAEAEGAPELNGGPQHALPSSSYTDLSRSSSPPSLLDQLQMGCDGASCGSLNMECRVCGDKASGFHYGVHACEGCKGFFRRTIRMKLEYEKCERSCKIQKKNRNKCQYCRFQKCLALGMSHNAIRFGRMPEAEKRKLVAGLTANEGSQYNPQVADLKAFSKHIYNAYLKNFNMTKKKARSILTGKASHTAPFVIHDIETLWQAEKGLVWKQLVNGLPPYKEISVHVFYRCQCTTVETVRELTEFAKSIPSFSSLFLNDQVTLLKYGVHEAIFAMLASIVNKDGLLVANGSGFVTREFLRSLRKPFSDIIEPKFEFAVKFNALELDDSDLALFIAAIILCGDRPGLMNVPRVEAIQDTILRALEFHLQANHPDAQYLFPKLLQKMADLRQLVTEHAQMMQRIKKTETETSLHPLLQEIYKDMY

Experiment [9] is described as follows: ATG_M_06_TRANS: Attagene TRANS-FACTORIAL HepG2 Assay for M06 Transcription Factor (Internal Marker) (AID 2282983; active means hit-call score of the fitted dose curve at least 0.9, where 1 is the maximum;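 further: reporter transcript level by RT-PCR then capillary electrophoresis fluorescence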). The note with it: HepG2 Attagene TRANS M06 internal marker reporter. The essentials: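 In this multiplexed HepG2 system, compounds are incubated 24 h with cells carrying GAL4-UAS reporter units. Reporter RNA is amplified and resolved by capillary electrophoresis, and induction is scored against DMSO.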

For experiment [10], the target named is Nuclear receptor subfamily 4 group A member 2 (Homo sapiens) (UniProt P43354). As to the kind of experiment: ATG_NURR1_TRANS: Attagene TRANS-FACTORIAL HepG2 Assay for human Nuclear Receptor Related Protein 1 (NURR1) (AID 2282985; active means hit-call score of the fitted dose curve at least 0.9, where 1 is the maximum). Particulars: HepG2 Attagene TRANS reporter, mRNA readout. An outline of the steps:
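Measures transcriptional activation by an exogenous NR-Gal4 chimera in transfected HepG2 liver cells. After 24 h, reporter RNA is reverse-transcribed, amplified and resolved by capillary electrophoresis; DMSO defines baseline.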

Experiment [11] in a line: ATG_NFI_CIS: Attagene CIS-FACTORIAL HepG2 Assay for human Nuclear Factor I (NFI) (AID 2282989). Particulars: HepG2 cis-regulatory reporter, NFI response element transcription; actives raise or lower the signal. The essentials:
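Multiplexed cis-reporter system in human HepG2 cells reports native TF activity as reporter mRNA induction 24 h post-dose. Fragments labelled with 6-FAM, HpaI-digested and resolved by capillary electrophoresis; activity fitted both directions versus DMSO.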

Experiment [12] in a line: ATG_NF_kB_CIS: Attagene CIS-FACTORIAL HepG2 Assay for human Nuclear Factor Kappa B (NF-kB) (AID 2282991). The note with it: HepG2 Attagene cis-factorial NF-kB reporter mRNA; actives raise or lower the signal. An outline of the steps: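 HepG2 cells transiently transfected with multiplexed cis-element reporter units measuring endogenous transcription factor activity; reporter mRNA read 24 h after dosing by RT-PCR, fluorescent labelling, HpaI digestion and capillary electrophoresis. Bidirectional fit against DMSO baseline.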

In experiment [13] the target is human Peroxisome Proliferator-activated Receptor alpha (PPARa), PPARA (gene 5465) (UniProt Q07869). As to the kind of experiment: ATG_PPARa_TRANS: Attagene TRANS-FACTORIAL HepG2 Assay for human Peroxisome Proliferator-activated Receptor alpha (PPARa) (AID 2283001; active means hit-call score of the fitted dose curve at least 0.9, where 1 is the maximum). The essentials:
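Transfected HepG2 cells treated with test chemical for 24 h. RNA isolated, reverse-transcribed with oligo(dT), PCR-amplified, FAM-labelled and HpaI-digested. Fragments sized by capillary electrophoresis; gain-of-signal fit relative to DMSO.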

A short description of experiment [14]: ATG_M_61_TRANS: Attagene TRANS-FACTORIAL HepG2 Assay for M61 Transcription Factor (Internal Marker) (AID 2282988). Particulars: HepG2 Attagene TRANS M61 internal marker reporter. An outline of the steps:
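Background-control reporter transcript, measured after 24 h chemical exposure of transiently transfected HepG2 cells carrying multiple GAL4-UAS reporter units. Read-out by RT-PCR with 6-FAM primer extension and capillary electrophoresis, gain of signal versus DMSO.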

Each structure is given as a SMILES string. Records with an inconclusive call do not appear. Active and inactive are the calls of the source. How the source made its calls, unless noted: active means hit-call score of the fitted dose curve at least 0.9, where 1 is the maximum; inactive means score below 0.9.

human Peroxisome Proliferator-activated Receptor alpha (PPARa), PPARA (gene 5465), sequence (Q07869 whole entry, looked up, the tested form may be a part): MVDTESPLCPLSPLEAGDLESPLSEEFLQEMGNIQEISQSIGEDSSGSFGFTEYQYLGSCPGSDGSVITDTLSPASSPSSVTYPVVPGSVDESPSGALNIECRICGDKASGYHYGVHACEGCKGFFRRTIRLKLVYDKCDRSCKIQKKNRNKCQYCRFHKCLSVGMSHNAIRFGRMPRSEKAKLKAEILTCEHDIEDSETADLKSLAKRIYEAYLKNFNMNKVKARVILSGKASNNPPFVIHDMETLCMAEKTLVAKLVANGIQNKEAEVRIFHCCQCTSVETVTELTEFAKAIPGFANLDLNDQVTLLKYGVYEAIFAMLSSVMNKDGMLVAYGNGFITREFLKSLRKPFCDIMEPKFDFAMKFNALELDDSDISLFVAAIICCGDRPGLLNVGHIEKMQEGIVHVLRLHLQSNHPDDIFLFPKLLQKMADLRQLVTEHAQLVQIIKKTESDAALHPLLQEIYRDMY
Nuclear receptor subfamily 4 group A member 2 (Homo sapiens), sequence (P43354 whole entry, looked up, the tested form may be a part): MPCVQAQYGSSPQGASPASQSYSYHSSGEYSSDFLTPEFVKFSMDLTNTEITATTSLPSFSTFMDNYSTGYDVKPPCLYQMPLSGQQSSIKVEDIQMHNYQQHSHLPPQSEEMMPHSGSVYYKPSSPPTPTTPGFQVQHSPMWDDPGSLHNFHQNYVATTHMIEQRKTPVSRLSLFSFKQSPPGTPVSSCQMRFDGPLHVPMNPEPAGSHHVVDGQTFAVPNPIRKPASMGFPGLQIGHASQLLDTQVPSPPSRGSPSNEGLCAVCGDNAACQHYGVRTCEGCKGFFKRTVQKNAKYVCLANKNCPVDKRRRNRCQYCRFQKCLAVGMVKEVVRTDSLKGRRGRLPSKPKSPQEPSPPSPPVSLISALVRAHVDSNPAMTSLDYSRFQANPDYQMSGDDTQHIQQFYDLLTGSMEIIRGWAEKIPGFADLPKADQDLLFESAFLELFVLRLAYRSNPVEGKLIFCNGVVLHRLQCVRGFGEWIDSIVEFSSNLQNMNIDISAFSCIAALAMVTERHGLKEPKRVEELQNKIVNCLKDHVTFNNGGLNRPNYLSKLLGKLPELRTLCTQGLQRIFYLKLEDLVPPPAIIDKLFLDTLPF

Take `NCCN`: the call in experiment [1], in [2], in [3], in experiment [4], in experiment [5] and in [6] was inactive. Also, the molecule was called inactive in [7] and in [8].

For `CC(C)CCOCCC(C)C`, the molecule was called inactive in experiment [9], in experiment [10], in experiment [2], in experiment [3], in experiment [11] and in experiment [4]. Also, the molecule was classed as inactive in experiment [12], in experiment [5] and in [7].

Take `C=CC(=O)OCCC(F)(F)C(F)(F)C(F)(F)C(F)(F)C(F)(F)C(F)(F)F`: the call in experiment [9], in [2], in [3], in [4], in experiment [12] and in experiment [6] was inactive. For the same molecule, the molecule was called inactive in experiment [7], in experiment [13] and in experiment [8]. For the same molecule, the AC50 (commonly the concentration giving half of the maximal activity seen) in experiment [5] is 18.6 µM (active).

As to `CCOC(=O)c1nc(C(Cl)(Cl)Cl)n(-c2ccc(Cl)cc2Cl)n1`, the AC50 in experiment [1] is 100 µM (active); in experiment [10], 66 µM (active); in [4], 24.5 µM (active); in experiment [5], 26.8 µM (active). The result in experiment [2], in [3], in experiment [14], in [11], in experiment [12] and in experiment [6] was inactive.

As to `Cn1sccc1=O`, the outcome in experiment [1], in experiment [2] and in [13] was inactive. For the same molecule, the AC50 in [3] is 170 µM (active); in [11], 163 µM (active); in experiment [4], 187 µM (active); in [5], 161 µM (active); in [6], 171 µM (active).

Turning to `CC(C)c1c(C(=O)Nc2ccccc2)c(-c2ccccc2)c(-c2ccc(F)cc2)n1CC[C@@H](O)C[C@@H](O)CC(=O)O`, the outcome in experiment [9], in experiment [1], in experiment [2], in experiment [4], in experiment [6] and in [13] was inactive. For the same molecule, in experiment [8], the call was inactive.

In the case of `CCCCCCCCCC=CCC1CC(=O)OC1=O` (stereo not given), the outcome in experiment [9], in experiment [2], in experiment [3], in experiment [11], in [4] and in experiment [5] was inactive. Also, the call in experiment [6], in experiment [7] and in experiment [13] was inactive. In experiment [12], the AC50 was 54.9 µM (active).

Regarding `c1ccc2c(c1)CCC2`, the call in [2], in experiment [3], in experiment [4], in experiment [12], in experiment [5] and in experiment [7] was inactive. Also, in experiment [13], the molecule was called inactive.

As for `CCCCCCCC(OC)OC`, the call in experiment [9], in [2], in experiment [3], in experiment [11], in experiment [4] and in experiment [12] was inactive. In addition, the molecule was called inactive in [5], in experiment [6], in experiment [7] and in experiment [8].

Turning to `Cc1ccc(C)c(S(=O)(=O)O)c1`, the molecule was called inactive in experiment [9], in experiment [1], in experiment [2], in experiment [3], in experiment [11] and in experiment [4]. Further, the molecule was called inactive in experiment [5], in experiment [6], in experiment [7], in experiment [13] and in experiment [8].
